In paper PMC12820563, “FoxP3 forms a head-to-head dimer in vivo and stabilizes its multimerization on adjacent microsatellites”:
Whole data set: some 16,000 sequences, median “rpm ratio (pull-down/input)” near 0.5, cut for the highest 2% near 5.5. What follows is part of a selection rich in the highest values, with near analogues and random picks from the rest.

Molecular target: T1, MBP-FoxP3dN (Mus musculus, UniProt Q99JB6 188-423)
T1 sequence: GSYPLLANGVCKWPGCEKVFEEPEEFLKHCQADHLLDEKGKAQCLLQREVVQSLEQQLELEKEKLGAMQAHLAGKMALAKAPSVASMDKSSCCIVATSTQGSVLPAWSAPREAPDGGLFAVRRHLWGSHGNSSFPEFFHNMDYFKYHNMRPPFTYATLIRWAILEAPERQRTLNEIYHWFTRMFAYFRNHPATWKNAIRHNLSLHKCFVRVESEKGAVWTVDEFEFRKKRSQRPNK
Test: PD-seq (MBP pull-down with sequencing); 20 mM Tris-HCl pH 7.5, 100 mM NaCl, 1.5 mM MgCl2, 0.4 uM protein, 0.1 uM dsDNA library, 30 min, room temperature, amylose pull-down; high values mean tight binding
Details: protein: recombinant; tags: His6-MBP; chain copies: 2; dsDNA, one strand shown
How it was run: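 Protein and DNA were mixed at 0.4 µM and 0.1 µM and held for 30 min at room temperature in Tris pH 7.5 buffer with NaCl and MgCl2; the protein was a His6-MBP-tagged, N-terminally truncated mouse FoxP3 or FoxP1 fragment from E. coli, and the DNA a Klenow-filled double-stranded degenerate library. Amylose resin captured the complexes, which were washed three times. Binding is read as reads-per-million enrichment of pull-down versus input after Illumina sequencing, with replicates pooled.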

Sequence	binding signal
GATGATTGTTCTCCCAGCTGATGAATTGGCGGTATCGAGTAAACAAATTTTCCTAATCTTTCTGTTCAAGCGCCATCTAC	0.566 RPM ratio (pull-down/input)
GATGATTGTTCTCCCAGCTGATGAATTAACGCATTCGAGTAAACAAATTTTCCTAATCTTTCTGTTCAAGCGCCATCTAC	6.02 RPM ratio (pull-down/input)
GATGATTGTTCTCCCAGCTGATGAATTATGATGTTCGAGTAAACAAATTTTCCTAATCTTTCTGTTCAAGCGCCATCTAC	3.29 RPM ratio (pull-down/input)
GATGATTGTTCTCCCAGCTGATGAATTACGCATCTCGAGTAAACAAATTTTCCTAATCTTTCTGTTCAAGCGCCATCTAC	7.33 RPM ratio (pull-down/input)
GATGATTGTTCTCCCAGCTGATGAATTTCTCGCATCGAGTAAACAAATTTTCCTAATCTTTCTGTTCAAGCGCCATCTAC	0.861 RPM ratio (pull-down/input)
GATGATTGTTCTCCCAGCTGATGAATTGAATAGCTCGAGTAAACAAATTTTCCTAATCTTTCTGTTCAAGCGCCATCTAC	0.346 RPM ratio (pull-down/input)
GATGATTGTTCTCCCAGCTGATGAATTTCGCAAATCGAGTAAACAAATTTTCCTAATCTTTCTGTTCAAGCGCCATCTAC	0.634 RPM ratio (pull-down/input)
GATGATTGTTCTCCCAGCTGATGAATTACCACTGTCGAGTAAACAAATTTTCCTAATCTTTCTGTTCAAGCGCCATCTAC	0.41 RPM ratio (pull-down/input)
GATGATTGTTCTCCCAGCTGATGAATTTGTGCTCTCGAGTAAACAAATTTTCCTAATCTTTCTGTTCAAGCGCCATCTAC	2.89 RPM ratio (pull-down/input)
GATGATTGTTCTCCCAGCTGATGAATTAGAATAGTCGAGTAAACAAATTTTCCTAATCTTTCTGTTCAAGCGCCATCTAC	0.342 RPM ratio (pull-down/input)
GATGATTGTTCTCCCAGCTGATGAATTTGGATACTCGAGTAAACAAATTTTCCTAATCTTTCTGTTCAAGCGCCATCTAC	1.85 RPM ratio (pull-down/input)
GATGATTGTTCTCCCAGCTGATGAATTTGCCATGTCGAGTAAACAAATTTTCCTAATCTTTCTGTTCAAGCGCCATCTAC	1.45 RPM ratio (pull-down/input)
GATGATTGTTCTCCCAGCTGATGAATTCTTTTGTTCGAGTAAACAAATTTTCCTAATCTTTCTGTTCAAGCGCCATCTAC	0.487 RPM ratio (pull-down/input)
GATGATTGTTCTCCCAGCTGATGAATTCGGGCATTCGAGTAAACAAATTTTCCTAATCTTTCTGTTCAAGCGCCATCTAC	4.9 RPM ratio (pull-down/input)
GATGATTGTTCTCCCAGCTGATGAATTGTGCATCTCGAGTAAACAAATTTTCCTAATCTTTCTGTTCAAGCGCCATCTAC	8.03 RPM ratio (pull-down/input)
GATGATTGTTCTCCCAGCTGATGAATTGCATCTTTCGAGTAAACAAATTTTCCTAATCTTTCTGTTCAAGCGCCATCTAC	5.4 RPM ratio (pull-down/input)
GATGATTGTTCTCCCAGCTGATGAATTTTTGACATCGAGTAAACAAATTTTCCTAATCTTTCTGTTCAAGCGCCATCTAC	0.524 RPM ratio (pull-down/input)

Sequence	binding signal
GATGATTGTTCTCCCAGCTGATGAATTTTTGACCTCGAGTAAACAAATTTTCCTAATCTTTCTGTTCAAGCGCCATCTAC	0.237 RPM ratio (pull-down/input)
GATGATTGTTCTCCCAGCTGATGAATTAGCTAAGTCGAGTAAACAAATTTTCCTAATCTTTCTGTTCAAGCGCCATCTAC	0.231 RPM ratio (pull-down/input)
GATGATTGTTCTCCCAGCTGATGAATTTTGCATCTCGAGTAAACAAATTTTCCTAATCTTTCTGTTCAAGCGCCATCTAC	7.18 RPM ratio (pull-down/input)
GATGATTGTTCTCCCAGCTGATGAATTTGCCTTGTCGAGTAAACAAATTTTCCTAATCTTTCTGTTCAAGCGCCATCTAC	1.15 RPM ratio (pull-down/input)
GATGATTGTTCTCCCAGCTGATGAATTTAGCAGGTCGAGTAAACAAATTTTCCTAATCTTTCTGTTCAAGCGCCATCTAC	0.708 RPM ratio (pull-down/input)
GATGATTGTTCTCCCAGCTGATGAATTCTTTGTGTCGAGTAAACAAATTTTCCTAATCTTTCTGTTCAAGCGCCATCTAC	0.573 RPM ratio (pull-down/input)
GATGATTGTTCTCCCAGCTGATGAATTGGCGGCCTCGAGTAAACAAATTTTCCTAATCTTTCTGTTCAAGCGCCATCTAC	0.449 RPM ratio (pull-down/input)
GATGATTGTTCTCCCAGCTGATGAATTGAAAACATCGAGTAAACAAATTTTCCTAATCTTTCTGTTCAAGCGCCATCTAC	1.27 RPM ratio (pull-down/input)
GATGATTGTTCTCCCAGCTGATGAATTGGAGTACTCGAGTAAACAAATTTTCCTAATCTTTCTGTTCAAGCGCCATCTAC	0.523 RPM ratio (pull-down/input)
GATGATTGTTCTCCCAGCTGATGAATTCTTAAGTTCGAGTAAACAAATTTTCCTAATCTTTCTGTTCAAGCGCCATCTAC	0.237 RPM ratio (pull-down/input)
GATGATTGTTCTCCCAGCTGATGAATTCAGTAGATCGAGTAAACAAATTTTCCTAATCTTTCTGTTCAAGCGCCATCTAC	0.408 RPM ratio (pull-down/input)
GATGATTGTTCTCCCAGCTGATGAATTCTTTGTATCGAGTAAACAAATTTTCCTAATCTTTCTGTTCAAGCGCCATCTAC	0.57 RPM ratio (pull-down/input)
GATGATTGTTCTCCCAGCTGATGAATTCAATTGTTCGAGTAAACAAATTTTCCTAATCTTTCTGTTCAAGCGCCATCTAC	3.36 RPM ratio (pull-down/input)
GATGATTGTTCTCCCAGCTGATGAATTGTGCATGTCGAGTAAACAAATTTTCCTAATCTTTCTGTTCAAGCGCCATCTAC	7.05 RPM ratio (pull-down/input)
GATGATTGTTCTCCCAGCTGATGAATTTATTGTCTCGAGTAAACAAATTTTCCTAATCTTTCTGTTCAAGCGCCATCTAC	6.72 RPM ratio (pull-down/input)
GATGATTGTTCTCCCAGCTGATGAATTGTTTTTCTCGAGTAAACAAATTTTCCTAATCTTTCTGTTCAAGCGCCATCTAC	4.35 RPM ratio (pull-down/input)
GATGATTGTTCTCCCAGCTGATGAATTTGTTTAGTCGAGTAAACAAATTTTCCTAATCTTTCTGTTCAAGCGCCATCTAC	7.22 RPM ratio (pull-down/input)
